Results on 20 molecules are retold here after the supplement of paper PMC9262897, “Low-cost anti-mycobacterial drug discovery using engineered E. coli” (Nature Communications, 2022).

SMILES strings stand for the structures. Structures can show the parent of a compound that is named as a salt. ± gives the standard deviation of the averaged measurements.

The first experiment relates to E. coli TESEC Mtb DapB. As to the kind of experiment: growth (OD600 after 10 h); higher = more growth (less inhibition). The following applies: arabinose induction (level): High; compound 0.1 mM; raw OD600 reference: median of DMSO wells […], cell-free background 0.041. The procedure:
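TESEC E. coli strains in which the native enzyme is deleted and replaced by arabinose-inducible Mtb Asd, DapB, CysH or TrpD, each grown in its selective medium. Strains were screened against the Prestwick library at 0.1 mM and 1% DMSO in 384-well format at low and high arabinose induction. Growth is read as OD600 after 10 h in triplicate.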
Consider `O=C1NCC2(CCN(CCc3ccccc3)CC2)O1` [Fenspiride hydrochloride], for which the growth was found to be 0.199 ± 0.011.

On to `C[C@H]1O[C@H](O[C@H]2[C@H](O)[C@@H](O)[C@@H](O[C@@H]([C@H](O)[C@@H](O)C=O)[C@H](O)CO)O[C@@H]2CO)[C@H](O)[C@@H](O)[C@@H]1N[C@H]1C=C(CO)[C@@H](O)[C@H](O)[C@H]1O` [Acarbose], for which the growth turned out to be 0.196 ± 0.018.

Consider `CN1CCCN(C(c2ccccc2)c2ccc(Cl)cc2)CC1` (stereo not given) [Homochlorcyclizine dihydrochloride], for which the growth came out at 0.169 ± 0.0068.

`CN[C@@H]1[C@@H](O[C@H]2O[C@H](CO)[C@@H](N)[C@H](O)[C@H]2O)OC2C[C@@H](N)[C@@H](O[C@H]3[C@H](O)[C@@H](O)[C@H](N)C[C@@H]3N)OC2[C@@H]1O` (stereo not given in full) [Apramycin]: the growth amounted to 0.0527 ± 0.0023.

The molecule `CCC(=O)O[C@@H](O[P@](=O)(CCCCc1ccccc1)CC(=O)N1C[C@H](C2CCCCC2)C[C@H]1C(=O)O)C(C)C` [Fosinopril] came in with a growth of 0.165 ± 0.0076.

On to `CCCN(CCC)S(=O)(=O)c1ccc(C(=O)O)cc1` [Probenecid], for which the growth was determined as 0.232 ± 0.0066.

Molecule `O=P(O)(O)C(O)(Cc1cccnc1)P(=O)(O)O` [Risedronic acid monohydrate] yielded a growth of 0.192 ± 0.014.

For `CN(C)CCCOc1nn(Cc2ccccc2)c2ccccc12` [Benzydamine hydrochloride], the growth was determined as 0.192 ± 0.023.

`CN(CCOc1ccc(CC2SC(=O)NC2=O)cc1)c1ccccn1` (stereo not given) [Rosiglitazone Hydrochloride]: the growth stood at 0.177 ± 0.015.

Molecule `O=C(O)CCC(=O)Nc1ccc(S(=O)(=O)Nc2nccs2)cc1` [Succinylsulfathiazole] gave a growth of 0.196 ± 0.024.

In the case of `CC1=Nc2ccc(Cl)cc2S(=O)(=O)N1` [Diazoxide], the growth was determined as 0.199 ± 0.0067.

`CNC[C@H](O)[C@@H](O)[C@H](O)[C@H](O)CO` [Meglumine] displayed a growth of 0.199 ± 0.049.

On to `CC(=O)SCC(Cc1ccccc1)C(=O)NCC(=O)OCc1ccccc1` (stereo not given) [Racecadotril], for which the growth was 0.172 ± 0.012.

`CCC(=O)O[C@]1(C(=O)SCF)[C@H](C)C[C@H]2[C@@H]3C[C@H](F)C4=CC(=O)C=C[C@]4(C)[C@@]3(F)[C@@H](O)C[C@@]21C` [Fluticasone propionate]: the growth stood at 0.199 ± 0.015.

For the molecule `CC[C@H](C)C(=O)O[C@H]1C[C@@H](C)C=C2C=C[C@H](C)[C@H](CC[C@@H]3C[C@@H](O)CC(=O)O3)[C@H]21` [Lovastatin], the growth came out at 0.163 ± 0.018.

In turn, `CN1CCCC(CC2c3ccccc3Sc3ccccc32)C1` (stereo not given) [Metixene hydrochloride] registered a growth of 0.135 ± 0.07.

`CC(C)NC[C@H](O)COc1cccc2ccccc12` [(S)-propranolol hydrochloride]: the growth was 0.173 ± 0.025.

The molecule `O=C(CCNNC(=O)c1ccncc1)NCc1ccccc1` [Nialamide] showed a growth of 0.217 ± 0.034.

The molecule `CC(C)C(=O)c1c(C(C)C)nn2ccccc12` [Ibudilast] yielded a growth of 0.194 ± 0.012.

`O=C(CCCN1CCC(O)(c2ccc(Br)cc2)CC1)c1ccc(F)cc1` [Bromperidol] had a growth of 0.177 ± 0.014.

The experiment is the same for the next values; noted with them: arabinose induction (level): Low; compound 0.1 mM; raw OD600 reference: median of DMSO wells 0.227, cell-free background 0.041.
As for `O=C1NCC2(CCN(CCc3ccccc3)CC2)O1` [Fenspiride hydrochloride], the growth is 0.253 ± 0.048.

For the molecule `C[C@H]1O[C@H](O[C@H]2[C@H](O)[C@@H](O)[C@@H](O[C@@H]([C@H](O)[C@@H](O)C=O)[C@H](O)CO)O[C@@H]2CO)[C@H](O)[C@@H](O)[C@@H]1N[C@H]1C=C(CO)[C@@H](O)[C@H](O)[C@H]1O` [Acarbose], the growth was determined as 0.236 ± 0.037.

Molecule `CN1CCCN(C(c2ccccc2)c2ccc(Cl)cc2)CC1` (stereo not given) [Homochlorcyclizine dihydrochloride] came in with a growth of 0.215 ± 0.039.

The molecule `CN[C@@H]1[C@@H](O[C@H]2O[C@H](CO)[C@@H](N)[C@H](O)[C@H]2O)OC2C[C@@H](N)[C@@H](O[C@H]3[C@H](O)[C@@H](O)[C@H](N)C[C@@H]3N)OC2[C@@H]1O` (stereo not given in full) [Apramycin] had a growth of 0.048 ± 0.0016.

As to `CCC(=O)O[C@@H](O[P@](=O)(CCCCc1ccccc1)CC(=O)N1C[C@H](C2CCCCC2)C[C@H]1C(=O)O)C(C)C` [Fosinopril], the growth was determined as 0.226 ± 0.017.

The molecule `CCCN(CCC)S(=O)(=O)c1ccc(C(=O)O)cc1` [Probenecid] showed a growth of 0.223 ± 0.02.

Molecule `O=P(O)(O)C(O)(Cc1cccnc1)P(=O)(O)O` [Risedronic acid monohydrate] registered a growth of 0.26 ± 0.052.

In turn, `CN(C)CCCOc1nn(Cc2ccccc2)c2ccccc12` [Benzydamine hydrochloride] had a growth of 0.216 ± 0.051.

In turn, `CN(CCOc1ccc(CC2SC(=O)NC2=O)cc1)c1ccccn1` (stereo not given) [Rosiglitazone Hydrochloride] yielded a growth of 0.215 ± 0.028.

`O=C(O)CCC(=O)Nc1ccc(S(=O)(=O)Nc2nccs2)cc1` [Succinylsulfathiazole]: the growth worked out at 0.258 ± 0.028.

As for `CC1=Nc2ccc(Cl)cc2S(=O)(=O)N1` [Diazoxide], the growth worked out at 0.245 ± 0.048.

Molecule `CNC[C@H](O)[C@@H](O)[C@H](O)[C@H](O)CO` [Meglumine] showed a growth of 0.235 ± 0.017.

The molecule `CC(=O)SCC(Cc1ccccc1)C(=O)NCC(=O)OCc1ccccc1` (stereo not given) [Racecadotril] registered a growth of 0.24 ± 0.023.

In turn, `CCC(=O)O[C@]1(C(=O)SCF)[C@H](C)C[C@H]2[C@@H]3C[C@H](F)C4=CC(=O)C=C[C@]4(C)[C@@]3(F)[C@@H](O)C[C@@]21C` [Fluticasone propionate] displayed a growth of 0.239 ± 0.04.

On to `CC[C@H](C)C(=O)O[C@H]1C[C@@H](C)C=C2C=C[C@H](C)[C@H](CC[C@@H]3C[C@@H](O)CC(=O)O3)[C@H]21` [Lovastatin], for which the growth was 0.192 ± 0.023.

On to `CN1CCCC(CC2c3ccccc3Sc3ccccc32)C1` (stereo not given) [Metixene hydrochloride], for which the growth came to 0.0594 ± 0.0035.

In turn, `CC(C)NC[C@H](O)COc1cccc2ccccc12` [(S)-propranolol hydrochloride] came in with a growth of 0.231 ± 0.051.

The molecule `O=C(CCNNC(=O)c1ccncc1)NCc1ccccc1` [Nialamide] displayed a growth of 0.249 ± 0.014.

Consider `CC(C)C(=O)c1c(C(C)C)nn2ccccc12` [Ibudilast], for which the growth came out at 0.208 ± 0.038.

As to `O=C(CCCN1CCC(O)(c2ccc(Br)cc2)CC1)c1ccc(F)cc1` [Bromperidol], the growth turned out to be 0.215 ± 0.044.
